Data on 29 molecules can be found in PubChem BioAssay.

The nature of the experiment: binders of probe aHhip on microarray, primary screen, stem cell growth factor project, biochemical, small-molecule microarray, fluorescence 635/667 (AID 1087).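 Note: score merges spot fluorescence at 667nm with spot signal to noise ratio.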 The note with it: higher = more signal.
Regarding `CC(=O)c1ccc(C(O)C2C=CC3C(=O)NC(=O)C3N2Nc2ccc(Cl)cc2Cl)cc1` (centres undefined), the composite z-score was -0.106. As for `C=CCC(OC(C)=O)[C@@H]1[C@@H](N(Cc2cccc3ccccc23)C(=O)c2ccc(C)cc2)c2cc(OCCCO)ccc2N1C(=O)c1ccc2ccccc2n1` (some centres undefined), the figure is 0.386. The molecule `COC(=O)[C@@H]1N=C(c2ccc(OCCCO)cc2)O[C@@H]1c1ccccc1CN=[N+]=[N-]` registered a composite z-score of 0.291. Under `COc1ccc([Si](C)(C)[C@@H]2[C@@H](CCO)O[C@]3(C(=O)N(Cc4ccccc4)c4ccc(N5C(=O)c6ccccc6Oc6ccccc65)cc43)[C@H]2C)cc1` stands -0.284. Regarding `COC(=O)[C@@]1(Cc2ccc(F)cc2)[C@H]2c3cc(C(=O)N(C)C)n(CCO)c3C[C@H]2CN1C(=O)c1ccccc1`, the composite z-score was 0.218. As for `CC(C)(C)N1CC=CC23O[C@@H]4/C=C\CCCOC(=O)C4[C@H]2C(=O)N(CCCCCCO)[C@@H]3C1=O` (some centres undefined), the figure is -0.0618; as for `C=C(CCCC)C(=O)CC[C@H](OC(C)=O)c1ccccc1OCCO`, -0.358. As for `COCCOC(=O)N1C(=O)[C@@]2(c3cc(C#CCC(C(=O)OC)C(=O)OC)ccc31)[C@H](C(=O)N1CCc3cc(OC)c(OC)cc3C1)[C@H]1C(=O)O[C@H](c3ccccc3)[C@H](c3ccccc3)N1[C@@H]2c1ccc(O)cc1`, the figure is -0.0459; as for `O=C(NCCO)C1=C[C@H](Oc2ccccc2I)[C@@H](O)[C@H](NCc2ccc(F)cc2)C1`, 0.0722. Regarding `C=CCC(OC(C)=O)[C@@H]1[C@@H](N(Cc2cccc3ccccc23)C(=O)c2ccc(-c3ccccc3)cc2)c2cc(OCCCO)ccc2N1C(=O)c1ccc2ccccc2n1` (some centres undefined), the composite z-score came to 0.28. For the molecule `COc1ccc([Si](C)(C)[C@H]2[C@H](CCO)O[C@@]3(C(=O)N(Cc4ccccc4)c4ccc(N(C=O)c5ccccc5)cc43)[C@@H]2C)cc1`, the composite z-score was -0.0994. As for `CCCC[C@H]1OB(O)C[C@H]2C1=C(C)C[C@H]1C(=O)C=CC(=O)[C@H]12`, the figure is 0.176; as for `[N-]=[N+]=NCc1ccccc1[C@@H]1OC(c2ccc(OCCCO)cc2)=N[C@]1(Cc1ccccc1)C(=O)NCc1ccccc1`, 0.0373. Under `COc1ccccc1CN1C(=O)c2ccccc2[C@](Cc2ccccc2I)(C(=O)NCCCN(C)C)[C@@H]1c1ccc(CO)cc1` stands -0.37.

Take `CCCCCCc1nc(-c2ccc(OC)nc2)cc2c1[Si](C(C)C)(C(C)C)OC2`: the composite z-score is 0.0306. As for `CC(=O)n1cc(C(O)C2C=CC3C(=O)N(c4ccccc4)C(=O)C3N2Nc2ccccc2F)c2ccccc21` (centres undefined), the figure is 0.0505; as for `COc1ccc(NN2C(C(O)c3cc(C(F)(F)F)cc(C(F)(F)F)c3)C=CC3C(=O)N(C4CCCCC4)C(=O)C32)cc1` (centres undefined), 1.67; as for `CC1CC/C=C\[C@H]2OC34C=CCN(c5ccc(Cl)cc5)C(=O)[C@H]3N(CCCO)C(=O)[C@]4(C)C2C(=O)O1` (some centres undefined), -0.296. Under `O=C1NC(=O)C2C1C=CC(C(O)c1cccc(O)c1)N2Nc1ccc(Cl)cc1Cl` (centres undefined) stands -0.272; under `CCc1cccc(NC(=O)O[C@H]2[C@H](OC(=O)Nc3ccc4c(c3)OCO4)[C@H](OC(=O)Nc3ccc4c(c3)OCO4)[C@@H](OC)O[C@@H]2CO)c1`, -0.0645. `C[N+](C)(C)CCCCCCNC(=O)[C@@H]1C[C@@H]2C(=O)N[C@@H](Cc3ccccc3)C(=O)N2[C@@H]1c1ccc(O)cc1` registered a composite z-score of 0.0373.

As to `CCN(CC)c1ccc(N2CC=CC34O[C@@H]5C=CCOC(=O)[C@@H]5[C@H]3C(=O)N(CCCO)[C@@H]4C2=O)cc1` (some centres undefined), the composite z-score turned out to be 0.0881. As for `COCCCNC(=O)[C@@]1(Sc2ccc(C)cc2)CC(=O)N(C2CCCCC2)[C@@H]1c1ccc(CO)cc1I`, the figure is 0.176; as for `COCCOC(=O)N1C(=O)[C@@]2(c3cc(C#CC4(O)CCCCCC4)ccc31)[C@H](c1ccc(OCCO)cc1)N1[C@H](c3ccccc3)[C@H](c3ccccc3)OC(=O)[C@H]1[C@@H]2C(=O)N1CCCCCCC1`, 2.99; as for `C=CC[C@@]12N=C(c3ccc(OCCCO)cc3)O[C@@H]1c1ccccc1N(Cc1ccccc1)C2=O`, 0.145. As for `C=C(CCCC)/C(=C/C[C@H](OC(C)=O)c1cccc(OCCO)c1)c1cc(C(=O)OC)ccc1OC`, the figure is -0.201; as for `O=c1cccc(-c2ccccc2C(F)(F)F)o1`, 0.173; as for `COC(=O)[C@@]1(Cc2ccc(OC)cc2)[C@H]2c3cc(C(=O)N4CCCC4)n(CCc4ccc(OC)c(Br)c4)c3C[C@H]2CN1C(=O)c1ccccc1`, 0.21. As for `COc1ccc(CCNC(=O)[C@@H]2c3ccccc3C(=O)N(CC34CC5CC(CC(C5)C3)C4)[C@H]2c2ccc(CO)cc2)cc1`, the figure is 0.0972.
